Test results: the supplement of paper PMC10849652
Of roughly 7,900 targets only a part is listed; those with a hit were picked by preference. About 0.6% of all pairs of compound and target were hits.

Experiments:
Experiment in all cases: log2 fold change, soluble protein after heating vs DMSO (PISA); higher = thermal stabilisation; K562 cells, 10 uM, 30 min; active = over 0.2 and 3.5 SD of the protein, either way, in both replicates (recomputed)
[1] = compound: COC1=CC=C(C=C1)CN2C=CC3=C2C=C(C=C3)C(=O)NO
In short: (§1)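 K562 cells at 2×10^6 cells/mL were exposed to 10 μM compound for 30 min, then aliquots were heated for 3 min across 48°C-58°C, pooled, and extracted in PBS containing 0.5% NP-40 at 4°C. The supernatant after 21,000xg for 90 min was taken as soluble protein and measured by TMTpro 16plex LC-MS/MS with channel sums equalised. Thermal stability is reported relative to control samples, with values from duplicates. Fold changes are given on a log2 scale.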

filanesib = compound: CON(C)C(=O)N1N=C(c2cc(F)ccc2F)S[C@@]1(CCCN)c1ccccc1 [filanesib]
In short: as §1

zotarolimus = compound: CO[C@H]1C[C@@H]2CC[C@@H](C)[C@@](O)(O2)C(=O)C(=O)N2CCCC[C@H]2C(=O)O[C@H]([C@H](C)C[C@@H]2CC[C@H](n3cnnn3)[C@H](OC)C2)CC(=O)[C@H](C)/C=C(\C)[C@@H](O)[C@@H](OC)C(=O)[C@H](C)C[C@H](C)/C=C/C=C/C=C/1C [zotarolimus]
In short: as §1

idasanutlin = compound: COc1cc(C(=O)O)ccc1NC(=O)[C@@H]1N[C@@H](CC(C)(C)C)[C@](C#N)(c2ccc(Cl)cc2F)[C@H]1c1cccc(Cl)c1F [idasanutlin]
In short: as §1

alisertib = compound: COc1cc(Nc2ncc3c(n2)-c2ccc(Cl)cc2C(c2c(F)cccc2OC)=NC3)ccc1C(=O)O [alisertib]
In short: as §1

[2] = compound: COc1cc2nc(-c3cc(F)ccc3O)nc(N[C@@H]3CNC[C@H]3C(C)(C)O)c2cc1OC
In short: as §1

gefitinib = compound: COc1cc2ncnc(Nc3ccc(F)c(Cl)c3)c2cc1OCCCN1CCOCC1 [gefitinib]
In short: as §1

[3] = compound: COc1cccc2cc(-c3nc([C@H]4CC[C@H](C(=O)O)CC4)n4ncnc(N)c34)[nH]c12
In short: as §1

lapatinib = compound: CS(=O)(=O)CCNCc1ccc(-c2ccc3ncnc(Nc4ccc(OCc5cccc(F)c5)c(Cl)c4)c3c2)o1 [lapatinib]
In short: as §1

pictilisib = compound: CS(=O)(=O)N1CCN(Cc2cc3nc(-c4cccc5[nH]ncc45)nc(N4CCOCC4)c3s2)CC1 [pictilisib]
In short: as §1

Measured: log2 fold change

CLUH, A0A494C0R8
inactive: [1] 0.131 | filanesib 0.168 | zotarolimus -0.065 | idasanutlin 0.027 | alisertib 0.007 | [2] -0.024 | gefitinib 0.078 | [3] -0.227 | lapatinib -0.011

CERS2 (UniProt Q96G23)
active: pictilisib -0.262
inactive: [1] -0.045 | filanesib -0.117 | zotarolimus -0.062 | idasanutlin -0.047 | alisertib -0.129 | [2] -0.107 | gefitinib -0.095 | [3] -0.005 | lapatinib -0.03

CLCN7 (UniProt P51798)
active: filanesib -0.294
inactive: [1] 0.112 | zotarolimus 0.008 | idasanutlin -0.006 | alisertib -0.084 | [2] -0.077 | gefitinib -0.144 | [3] 0.023 | lapatinib -0.011

CSNK2A2 (UniProt P19784)
inactive: [1] -0.042 | filanesib -0.019 | zotarolimus -0.003 | idasanutlin -0.094 | alisertib 0.001 | [2] -0.177 | gefitinib -0.031 | [3] 0.033 | lapatinib 0.02 | pictilisib 0.128

CHCHD4 isoform 2 (UniProt Q8N4Q1)
Chain of UniProt Q8N4Q1 (Q8N4Q1 whole entry, looked up): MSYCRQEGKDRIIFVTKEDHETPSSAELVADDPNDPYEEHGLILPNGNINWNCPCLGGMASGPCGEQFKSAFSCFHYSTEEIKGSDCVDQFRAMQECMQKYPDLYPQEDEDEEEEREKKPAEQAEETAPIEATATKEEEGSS
inactive: [1] 0 | filanesib -0.059 | zotarolimus 0.032 | idasanutlin -0.043 | alisertib -0.099 | [2] -0.285 | gefitinib 0.011 | [3] 0.102 | lapatinib 0.341 | pictilisib -0.016

CASC3 (UniProt O15234)
inactive: [1] 0 | filanesib 0.17 | zotarolimus -0.105 | idasanutlin 0.038 | alisertib -0.051 | [2] 0.16 | gefitinib 0 | [3] -0.105 | lapatinib -0.077 | pictilisib -0.066

CASTOR2 (UniProt A6NHX0)
Chain of UniProt A6NHX0 (A6NHX0 whole entry, looked up): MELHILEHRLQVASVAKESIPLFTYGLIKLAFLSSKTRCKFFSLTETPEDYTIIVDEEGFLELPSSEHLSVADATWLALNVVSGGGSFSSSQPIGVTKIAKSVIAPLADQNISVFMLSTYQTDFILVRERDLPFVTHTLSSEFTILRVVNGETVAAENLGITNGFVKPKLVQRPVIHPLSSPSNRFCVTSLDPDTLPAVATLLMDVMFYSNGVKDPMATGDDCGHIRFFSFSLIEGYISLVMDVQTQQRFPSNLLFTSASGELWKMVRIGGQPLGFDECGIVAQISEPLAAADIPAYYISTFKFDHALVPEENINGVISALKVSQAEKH
inactive: [1] 0.04 | filanesib -0.042 | zotarolimus -0.038 | idasanutlin 0.027 | alisertib -0.08 | [2] 0.194 | gefitinib -0.053 | [3] 0.063 | lapatinib -0.108 | pictilisib -0.042

CCDC9 (UniProt Q9Y3X0)
Chain of UniProt Q9Y3X0 (Q9Y3X0 whole entry, looked up): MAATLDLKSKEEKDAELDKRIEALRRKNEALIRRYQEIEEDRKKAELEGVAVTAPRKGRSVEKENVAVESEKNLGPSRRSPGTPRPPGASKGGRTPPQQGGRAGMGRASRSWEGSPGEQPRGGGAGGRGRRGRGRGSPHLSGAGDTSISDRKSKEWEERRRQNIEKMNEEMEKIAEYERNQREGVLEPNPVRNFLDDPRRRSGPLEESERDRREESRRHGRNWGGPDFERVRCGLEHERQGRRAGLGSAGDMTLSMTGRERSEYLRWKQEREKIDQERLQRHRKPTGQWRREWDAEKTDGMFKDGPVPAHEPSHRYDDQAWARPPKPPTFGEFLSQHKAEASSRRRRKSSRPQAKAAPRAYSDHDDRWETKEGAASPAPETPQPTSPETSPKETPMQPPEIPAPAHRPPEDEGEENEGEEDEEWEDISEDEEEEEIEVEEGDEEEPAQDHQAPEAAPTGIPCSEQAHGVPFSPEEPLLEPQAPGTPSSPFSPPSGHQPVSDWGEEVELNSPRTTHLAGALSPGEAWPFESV
inactive: [1] 0.057 | filanesib 0.021 | zotarolimus -0.11 | idasanutlin 0.018 | alisertib -0.035 | [2] 0.02 | gefitinib -0.078 | [3] -0.021 | lapatinib 0.003 | pictilisib -0.015

CRKL (UniProt P46109)
inactive: [1] 0.006 | filanesib 0.002 | zotarolimus 0.007 | idasanutlin 0.022 | alisertib -0.036 | [2] 0.021 | gefitinib 0 | [3] 0.102 | lapatinib -0.012 | pictilisib 0.057

CNOT4 isoform 6 (UniProt O95628)
Chain of UniProt O95628 (O95628 whole entry, looked up): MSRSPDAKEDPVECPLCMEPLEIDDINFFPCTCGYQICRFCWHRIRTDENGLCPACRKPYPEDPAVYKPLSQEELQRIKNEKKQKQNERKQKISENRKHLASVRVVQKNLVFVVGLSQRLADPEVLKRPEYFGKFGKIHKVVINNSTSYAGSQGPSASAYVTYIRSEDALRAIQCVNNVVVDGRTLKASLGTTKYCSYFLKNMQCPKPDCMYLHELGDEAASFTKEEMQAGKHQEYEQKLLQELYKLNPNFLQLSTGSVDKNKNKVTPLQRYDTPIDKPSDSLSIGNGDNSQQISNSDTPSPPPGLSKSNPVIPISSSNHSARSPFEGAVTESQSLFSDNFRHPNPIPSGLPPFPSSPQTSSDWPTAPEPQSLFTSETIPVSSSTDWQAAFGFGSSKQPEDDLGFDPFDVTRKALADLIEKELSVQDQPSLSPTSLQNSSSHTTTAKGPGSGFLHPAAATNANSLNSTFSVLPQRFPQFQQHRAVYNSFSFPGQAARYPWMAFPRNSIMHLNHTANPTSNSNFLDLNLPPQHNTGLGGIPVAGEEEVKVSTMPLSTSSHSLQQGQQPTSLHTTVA
inactive: [1] -0.057 | filanesib 0.017 | zotarolimus -0.023 | idasanutlin -0.001 | alisertib -0.036 | [2] 0.037 | gefitinib -0.007 | [3] -0.012 | lapatinib -0.008 | pictilisib 0.036

CCAR2 isoform 2 (UniProt Q8N163)
inactive: [1] -0.038 | filanesib 0.024 | zotarolimus 0.063 | idasanutlin -0.065 | alisertib -0.072 | [2] -0.187 | gefitinib -0.03 | [3] -0.042 | lapatinib 0.04 | pictilisib -0.034

CSNK2A1 (UniProt P68400)
Chain of UniProt P68400 (P68400 whole entry, looked up): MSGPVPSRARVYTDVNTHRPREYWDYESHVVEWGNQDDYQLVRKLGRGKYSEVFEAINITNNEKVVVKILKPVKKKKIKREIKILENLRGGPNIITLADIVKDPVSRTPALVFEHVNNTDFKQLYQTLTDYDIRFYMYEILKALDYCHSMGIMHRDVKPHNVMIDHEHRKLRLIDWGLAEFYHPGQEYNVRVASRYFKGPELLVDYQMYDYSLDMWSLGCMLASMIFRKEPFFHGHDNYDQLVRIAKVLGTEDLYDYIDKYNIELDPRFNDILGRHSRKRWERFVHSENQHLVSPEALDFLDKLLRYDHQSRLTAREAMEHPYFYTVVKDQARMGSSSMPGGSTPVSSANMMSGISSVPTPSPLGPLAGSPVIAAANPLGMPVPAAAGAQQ
inactive: [1] -0.025 | filanesib 0.03 | zotarolimus -0.015 | idasanutlin -0.009 | alisertib -0.073 | [2] -0.167 | gefitinib -0.023 | [3] 0.066 | lapatinib 0.032 | pictilisib 0.102

CHP1 (UniProt Q99653)
Chain of UniProt Q99653 (Q99653 whole entry, looked up): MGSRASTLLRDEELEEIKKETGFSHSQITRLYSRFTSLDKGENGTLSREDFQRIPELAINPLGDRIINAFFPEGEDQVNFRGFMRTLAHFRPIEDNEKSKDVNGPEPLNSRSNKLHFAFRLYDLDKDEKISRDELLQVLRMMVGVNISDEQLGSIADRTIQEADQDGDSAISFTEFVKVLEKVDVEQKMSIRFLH
inactive: [1] 0.039 | filanesib -0.044 | zotarolimus 0.058 | idasanutlin -0.084 | alisertib -0.144 | [2] 0.129 | gefitinib 0.026 | [3] -0.02 | lapatinib -0.054 | pictilisib 0.053

CHCHD2 (UniProt Q9Y6H1)
Chain of UniProt Q9Y6H1 (Q9Y6H1 whole entry, looked up): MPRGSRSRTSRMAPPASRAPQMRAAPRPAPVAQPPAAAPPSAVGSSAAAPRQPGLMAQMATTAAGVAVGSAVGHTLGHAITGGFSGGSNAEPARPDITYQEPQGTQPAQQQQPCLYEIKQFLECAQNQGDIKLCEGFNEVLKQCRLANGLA
inactive: [1] 0.101 | filanesib 0.026 | zotarolimus -0.024 | alisertib 0.053 | [2] -0.002 | gefitinib -0.028 | [3] -0.155 | lapatinib -0.024 | pictilisib 0.031
active: idasanutlin -0.457

C16orf58 (UniProt Q96GQ5)
inactive: [1] -0.059 | filanesib -0.148 | zotarolimus -0.043 | idasanutlin -0.053 | alisertib -0.009 | [2] -0.009 | gefitinib 0.044 | [3] 0.037 | lapatinib 0.004 | pictilisib 0.015

CSE1L (UniProt P55060)
inactive: [1] 0.024 | filanesib -0.1 | zotarolimus 0.027 | idasanutlin -0.135 | alisertib -0.059 | [2] 0.005 | gefitinib -0.018 | [3] -0.019 | lapatinib -0.036 | pictilisib -0.015

CHD4 isoform 2 (UniProt Q14839)
inactive: [1] 0.04 | filanesib 0.079 | zotarolimus 0.019 | idasanutlin 0.045 | alisertib 0 | [2] -0.099 | gefitinib 0.055 | [3] -0.097 | lapatinib 0.013 | pictilisib -0.028

CHST10 (UniProt O43529)
inactive: [1] -0.11 | filanesib 0.021 | zotarolimus 0.088 | idasanutlin 0.062 | alisertib -0.014 | [2] -0.073 | gefitinib -0.071 | [3] 0.088 | lapatinib 0.058 | pictilisib 0.027

CAMSAP1 isoform 3 (UniProt Q5T5Y3)
Chain of UniProt Q5T5Y3 (Q5T5Y3 whole entry, looked up): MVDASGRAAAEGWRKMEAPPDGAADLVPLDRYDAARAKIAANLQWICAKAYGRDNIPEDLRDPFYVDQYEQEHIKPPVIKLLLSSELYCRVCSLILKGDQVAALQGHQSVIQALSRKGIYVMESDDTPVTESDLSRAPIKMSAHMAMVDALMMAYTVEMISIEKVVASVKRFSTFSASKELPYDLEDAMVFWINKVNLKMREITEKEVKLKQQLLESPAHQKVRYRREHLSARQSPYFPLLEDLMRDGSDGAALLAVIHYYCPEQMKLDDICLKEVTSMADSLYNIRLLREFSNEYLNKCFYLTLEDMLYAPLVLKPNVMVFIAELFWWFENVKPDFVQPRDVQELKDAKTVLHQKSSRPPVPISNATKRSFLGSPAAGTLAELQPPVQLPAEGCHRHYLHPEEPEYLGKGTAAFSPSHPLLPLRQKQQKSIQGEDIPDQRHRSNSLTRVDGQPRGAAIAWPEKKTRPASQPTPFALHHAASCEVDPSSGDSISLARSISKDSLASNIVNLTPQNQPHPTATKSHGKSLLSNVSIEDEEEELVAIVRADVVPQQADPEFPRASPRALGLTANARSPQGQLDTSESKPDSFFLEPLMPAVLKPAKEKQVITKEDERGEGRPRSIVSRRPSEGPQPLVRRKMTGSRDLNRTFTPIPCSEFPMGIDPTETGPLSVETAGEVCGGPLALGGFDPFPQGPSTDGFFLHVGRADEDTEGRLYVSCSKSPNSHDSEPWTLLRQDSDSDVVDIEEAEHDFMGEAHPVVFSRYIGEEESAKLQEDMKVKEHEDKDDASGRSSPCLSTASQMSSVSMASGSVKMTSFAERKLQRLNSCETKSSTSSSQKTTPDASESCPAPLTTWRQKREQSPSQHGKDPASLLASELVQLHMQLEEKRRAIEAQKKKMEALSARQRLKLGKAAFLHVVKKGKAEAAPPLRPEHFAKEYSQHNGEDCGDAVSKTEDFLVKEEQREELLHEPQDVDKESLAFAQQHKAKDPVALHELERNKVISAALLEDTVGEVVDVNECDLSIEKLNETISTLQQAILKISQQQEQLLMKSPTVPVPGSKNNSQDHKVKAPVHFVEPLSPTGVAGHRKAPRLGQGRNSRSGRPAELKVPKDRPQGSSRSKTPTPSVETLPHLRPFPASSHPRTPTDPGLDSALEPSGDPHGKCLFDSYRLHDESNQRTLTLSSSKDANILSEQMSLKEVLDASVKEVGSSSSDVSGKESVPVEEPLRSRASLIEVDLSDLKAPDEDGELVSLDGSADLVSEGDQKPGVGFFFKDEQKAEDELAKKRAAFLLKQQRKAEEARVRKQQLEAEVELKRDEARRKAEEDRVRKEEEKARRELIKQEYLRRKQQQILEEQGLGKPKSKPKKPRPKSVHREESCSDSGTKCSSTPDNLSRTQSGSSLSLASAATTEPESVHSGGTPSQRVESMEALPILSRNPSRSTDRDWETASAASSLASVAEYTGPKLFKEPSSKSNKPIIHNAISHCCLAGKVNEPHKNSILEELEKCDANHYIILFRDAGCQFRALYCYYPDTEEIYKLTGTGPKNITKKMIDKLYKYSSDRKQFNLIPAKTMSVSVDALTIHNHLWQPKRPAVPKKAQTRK
inactive: [1] 0.011 | filanesib -0.015 | zotarolimus 0.045 | idasanutlin 0.091 | alisertib 0.039 | [2] 0.169 | gefitinib -0.034 | [3] 0.056 | lapatinib 0.095 | pictilisib 0.118

CDK1 (UniProt P06493)
inactive: [1] 0.04 | filanesib 0.024 | zotarolimus 0.007 | idasanutlin 0.02 | alisertib -0.083 | [2] -0.036 | gefitinib 0.009 | [3] 0.017 | lapatinib 0.008 | pictilisib -0.002

CASP3 (UniProt P42574)
Chain of UniProt P42574 (P42574 whole entry, looked up): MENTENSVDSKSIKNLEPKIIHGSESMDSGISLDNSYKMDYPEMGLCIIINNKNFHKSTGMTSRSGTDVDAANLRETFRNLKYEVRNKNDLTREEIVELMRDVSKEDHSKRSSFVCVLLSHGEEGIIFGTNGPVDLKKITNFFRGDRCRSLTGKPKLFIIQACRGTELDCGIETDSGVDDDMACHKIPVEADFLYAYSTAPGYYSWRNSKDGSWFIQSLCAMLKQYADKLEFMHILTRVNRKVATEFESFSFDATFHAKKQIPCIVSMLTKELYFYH
inactive: [1] 0.004 | filanesib -0.002 | zotarolimus 0.029 | idasanutlin 0.072 | alisertib -0.103 | [2] 0.025 | gefitinib 0.002 | [3] -0.018 | lapatinib 0.017 | pictilisib 0.006

CALCOCO2 isoform 4 (UniProt Q13137)
inactive: [1] -0.041 | filanesib -0.166 | zotarolimus -0.044 | idasanutlin 0.014 | alisertib 0 | [2] 0.018 | gefitinib -0.07 | [3] -0.08 | lapatinib 0 | pictilisib 0.031

COASY isoform 2 (UniProt Q13057)
inactive: [1] 0.034 | filanesib -0.061 | zotarolimus 0.024 | idasanutlin -0.071 | alisertib -0.038 | [2] 0.01 | gefitinib -0.038 | [3] 0.045 | lapatinib 0.043 | pictilisib 0.028

CHD3 isoform 3 (UniProt Q12873)
inactive: [1] -0.137 | filanesib 0.082 | zotarolimus 0.174 | idasanutlin 0.097 | alisertib -0.001 | [2] -0.207 | gefitinib 0 | [3] -0.051 | lapatinib -0.016 | pictilisib -0.024

CDC42EP1 (UniProt Q00587)
Chain of UniProt Q00587 (Q00587 whole entry, looked up): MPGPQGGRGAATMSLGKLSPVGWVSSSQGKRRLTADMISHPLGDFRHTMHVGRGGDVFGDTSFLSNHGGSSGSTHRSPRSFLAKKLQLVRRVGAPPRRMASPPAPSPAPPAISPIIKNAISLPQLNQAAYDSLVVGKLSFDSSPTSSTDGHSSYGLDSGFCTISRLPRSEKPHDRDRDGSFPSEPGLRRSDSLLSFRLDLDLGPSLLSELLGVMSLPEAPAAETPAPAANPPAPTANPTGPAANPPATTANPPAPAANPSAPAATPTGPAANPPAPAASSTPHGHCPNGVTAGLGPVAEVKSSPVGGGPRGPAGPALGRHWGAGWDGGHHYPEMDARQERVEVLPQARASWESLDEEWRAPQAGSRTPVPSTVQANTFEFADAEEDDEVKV
inactive: [1] -0.139 | filanesib -0.07 | zotarolimus 0.014 | idasanutlin 0 | alisertib 0 | gefitinib 0.087 | [3] -0.057 | lapatinib -0.015 | pictilisib -0.143
active: [2] -0.492

CSK (UniProt P41240)
inactive: [1] 0.034 | filanesib -0.049 | zotarolimus 0.007 | idasanutlin -0.056 | alisertib -0.018 | [2] 0.024 | gefitinib 0.024 | [3] -0.049 | lapatinib 0.008 | pictilisib 0.02

CDC42BPB (UniProt Q9Y5S2)
inactive: [1] -0.062 | filanesib 0.147 | zotarolimus 0.089 | idasanutlin 0.062 | alisertib -0.1 | [2] -0.371 | gefitinib -0.07 | [3] 0.071 | lapatinib -0.009 | pictilisib 0.025

CD63 (UniProt P08962)
Chain of UniProt P08962 (P08962 whole entry, looked up): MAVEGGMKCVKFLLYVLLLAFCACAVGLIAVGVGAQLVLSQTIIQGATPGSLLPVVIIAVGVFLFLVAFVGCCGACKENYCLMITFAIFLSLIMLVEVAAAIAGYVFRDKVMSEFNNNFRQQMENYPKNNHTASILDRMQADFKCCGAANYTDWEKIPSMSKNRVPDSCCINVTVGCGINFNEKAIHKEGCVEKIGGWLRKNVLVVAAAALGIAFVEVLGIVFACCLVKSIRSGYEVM
inactive: [1] -0.053 | zotarolimus -0.01 | idasanutlin -0.051 | alisertib -0.069 | [2] -0.031 | gefitinib -0.076 | [3] 0.096 | lapatinib -0.002 | pictilisib 0.032
active: filanesib -0.336

COA6 isoform 2 (UniProt Q5JTJ3)
Chain of UniProt Q5JTJ3 (Q5JTJ3 whole entry, looked up): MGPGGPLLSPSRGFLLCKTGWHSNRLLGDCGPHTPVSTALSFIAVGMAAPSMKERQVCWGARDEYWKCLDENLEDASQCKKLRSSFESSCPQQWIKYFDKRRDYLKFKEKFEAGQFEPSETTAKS
inactive: [1] 0.02 | filanesib -0.029 | zotarolimus 0.019 | idasanutlin -0.052 | alisertib 0.002 | [2] -0.042 | gefitinib -0.003 | [3] 0.022 | lapatinib -0.017 | pictilisib -0.006

CNTN4 (UniProt Q8IWV2)
inactive: [1] 0.1 | filanesib 0 | zotarolimus 0.017 | idasanutlin -0.148 | alisertib -0.399 | [2] 0.341 | gefitinib -0.039 | [3] -0.169 | lapatinib -0.047 | pictilisib 0.222
